# Values joined by “and” are separate entries in the source; they are usually repeats but may differ in a detail not shown here. Equal values may be shown once. Results filed as inconclusive are left out. Where a call stands in place of a potency, no number is given. Active and inactive are the calls of the source. Calls come from the whole dose curve; as a rule, active = well fitted cell-killing curve with a large enough effect; inconclusive = small, poorly fitted or top-dose-only effect; inactive = no such curve, though single readings can be large or run the other way.
# Test: qHTS of pediatric cancer cell lines to identify multiple opportunities for drug repurposing: Primary screen for Rh41 cells (AID 1347108); note: nearly all actives have a fitted effect of over 70% in size;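 for activity change, negative = cytotoxic: luminescence drop marks cytotoxic hits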
# Conditions: Rh41 rhabdomyosarcoma viability, CellTiter-Glo luminescence, 48 h; series mostly up to 46 µM; activity change, negative = cytotoxic: at the top concentration
# Method in brief: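 Phenotypic viability qHTS, 48 h compound exposure, CellTiter-Glo luminescence read-out; multi-concentration dosing so that potency and efficacy derive directly from the primary screen's curves.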
# Potency is the fitted concentration of half-maximal effect.
Structure (SMILES),Potency,"activity change, negative = cytotoxic"
O=C(O)c1cn(C2CC2)c2cc(N3CCNCC3)c(F)cc2c1=O,inactive,
COC(c1ccccc1)(c1ccccc1)[C@H](Oc1nc(C)cc(C)n1)C(=O)O,inactive,
CN(C)c1ccc(C(=C2C=CC(=[N+](C)C)C=C2)c2ccc(N(C)C)cc2)cc1,6.68 µM (active) and 1.66 µM (active),
CN(CCOc1ccc(CC2SC(=O)NC2=O)cc1)c1ccccn1 (configuration not stated),,28.1% (inactive)
S=P(N1CC1)(N1CC1)N1CC1,inactive,
CCn1cc(C(=O)O)c(=O)c2cc(F)c(N3CCNCC3)nc21,inactive,
C[C@@H]1CN(c2c(F)c(N)c3c(=O)c(C(=O)O)cn(C4CC4)c3c2F)C[C@H](C)N1,inactive,
CO[C@@]12[C@H](COC(N)=O)C3=C(C(=O)C(C)=C(N)C3=O)N1C[C@@H]1N[C@@H]12,13.3 µM (active) and 11.8 µM (active),
C#CCN[C@@H]1CCc2ccccc21,inactive,
NCCCC(O)(P(=O)(O)O)P(=O)(O)O,inactive,
O=C(O)c1cc(=O)[nH]c(=O)[nH]1,,20.2% (inactive)
CCOC(=O)c1ccc(OC(=O)CCCCCN=C(N)N)cc1,,21.2% (inactive)
Cc1oc(=O)oc1CN1CCN(c2cc3c(cc2F)c(=O)c(C(=O)O)c2n3C(C)S2)CC1 (configuration not stated),,15% (inactive)
O=C(N[C@H](CO)[C@H](O)c1ccc([N+](=O)[O-])cc1)C(Cl)Cl,inactive,
NC(=O)c1cccc(N)c1,,9.56% (inactive)
O=C(O)CCn1c2c(c3ccccc31)C[C@H](NS(=O)(=O)c1ccc(F)cc1)CC2,inactive,

Structure (SMILES),Potency,"activity change, negative = cytotoxic"
N[C@@H](C(=O)N[C@@H]1C(=O)N2C(C(=O)O)=C(Cl)CS[C@H]12)c1ccccc1,inactive,
CCCCc1oc2ccc(NS(C)(=O)=O)cc2c1C(=O)c1ccc(OCCCN(CCCC)CCCC)cc1,23.5 µM (active),
Cc1noc(NS(=O)(=O)c2ccc(N)cc2)c1C,inactive,
Cc1ncc([N+](=O)[O-])n1CCO,inactive,
CCN(C)C(=O)Oc1cccc([C@H](C)N(C)C)c1,inactive,
CCN[C@H]1C[C@H](C)S(=O)(=O)c2sc(S(N)(=O)=O)cc21,inactive,
NC(=O)N1c2ccccc2CC(=O)c2ccccc21,inactive,
CCCCS(=N)(=O)CCC(N)C(=O)O (configuration not stated),,18.7% (inactive)
COc1ccccc1OCC(O)COC(N)=O (configuration not stated),inactive,
Cc1onc(-c2ccccc2Cl)c1C(=O)N[C@@H]1C(=O)N2[C@@H]1SC(C)(C)[C@@H]2C(=O)O,inactive,
CCN(CC)CCn1c(=O)c(Cc2ccc(OC)cc2)nc2ccccc21,,22.5% (inactive)
Cc1cccc(Nc2ccncc2S(=O)(=O)NC(=O)NC(C)C)c1,inactive,
O=P(O)(O)C(O)(Cc1cccnc1)P(=O)(O)O,inactive,
COc1ncnc(NS(=O)(=O)c2ccc(N)cc2)c1OC,inactive,
CC(C)C1CCC(C(=O)N[C@H](Cc2ccccc2)C(=O)O)CC1 (some centres not stated),inactive,
CCOCC(O)COc1ccc(NC(=O)CC[S+](C)C)cc1 (configuration not stated),inactive,
